According to the supplement of paper PMC12282887:
± gives the standard deviation of the averaged measurements.

Legend:
Test in all cases: promoter activity interaction Z-score (Lux/OD deviation from empty-vector control); higher = stronger promoter induction by the compound
[1] = tested on: E. coli BW25113 acrABp lux reporter
Summary of the method: (§1)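 In 384-well plates, 40 µl LB Lennox cultures of E. coli BW25113 with low-copy luxCDABE promoter reporters grew at 37°C. Optical density at 600 nm and light output were recorded every 30 min for 12 h, with windows of 0–8 h for wild type and 1–9 h for deletion strains, and wells under 10% of the median growth value were left out. Each value is a Z-transformed residual of growth-normalised luminescence fitted against a control.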

[2] = tested on: E. coli BW25113 micFp lux reporter
Summary of the method: as §1

[3] = tested on: E. coli BW25113 ompFp lux reporter
Summary of the method: as §1

[4] = tested on: E. coli BW25113 robp lux reporter
Summary of the method: as §1

[5] = tested on: E. coli BW25113 soxSp lux reporter
Summary of the method: as §1

[6] = tested on: E. coli BW25113 tolCp lux reporter
Summary of the method: as §1

[7] = 1 µg/ml, genetic background: wild type
[8] = 1 µg/ml, genetic background: ΔmarA
[9] = 1 µg/ml, genetic background: Δrob
[10] = 1 µg/ml, genetic background: ΔsoxS
[11] = 1.9 µg/ml, genetic background: wild type
[12] = 1.9 µg/ml, genetic background: ΔmarA
[13] = 1.9 µg/ml, genetic background: Δrob
[14] = 1.9 µg/ml, genetic background: ΔsoxS
[15] = 3.8 µg/ml, genetic background: wild type
[16] = 3.8 µg/ml, genetic background: ΔmarA
[17] = 3.8 µg/ml, genetic background: Δrob
[18] = 3.8 µg/ml, genetic background: ΔsoxS
[19] = 7.7 µg/ml, genetic background: wild type
[20] = 7.7 µg/ml, genetic background: ΔmarA
[21] = 7.7 µg/ml, genetic background: Δrob
[22] = 7.7 µg/ml, genetic background: ΔsoxS

Structure (SMILES): NC1CONC1=O (stereo unspecified) [Cycloserine D]
- promoter activity interaction Z-score [1, 7]: 0.0277 ± 0.22
- promoter activity interaction Z-score [1, 8]: 0.657 ± 0.33
- promoter activity interaction Z-score [1, 9]: -0.0729 ± 0.055
- promoter activity interaction Z-score [1, 10]: 0.00357 ± 0.22
- promoter activity interaction Z-score [1, 11]: -0.389 ± 0.056
- promoter activity interaction Z-score [1, 12]: 0.57 ± 0.12
- promoter activity interaction Z-score [1, 13]: 0.0199 ± 0.26
- promoter activity interaction Z-score [1, 14]: -0.339 ± 0.62
- promoter activity interaction Z-score [1, 15]: -0.136 ± 0.039
- promoter activity interaction Z-score [1, 16]: -0.29 ± 0.2
- promoter activity interaction Z-score [1, 17]: 0.00284 ± 0.03
- promoter activity interaction Z-score [1, 18]: -0.0366 ± 0.12
- promoter activity interaction Z-score [1, 19]: -0.588 ± 0.2
- promoter activity interaction Z-score [1, 20]: -0.128 ± 0.24
- promoter activity interaction Z-score [1, 21]: -0.0882 ± 0.11
- promoter activity interaction Z-score [1, 22]: -0.319 ± 0.24
- promoter activity interaction Z-score [2, 7]: 0.0376 ± 0.12
- promoter activity interaction Z-score [2, 8]: -0.00943 ± 0.084
- promoter activity interaction Z-score [2, 9]: -0.118 ± 0.074
- promoter activity interaction Z-score [2, 10]: -0.0115 ± 0.022
- promoter activity interaction Z-score [2, 11]: -0.417 ± 0.2
- promoter activity interaction Z-score [2, 12]: -0.00494 ± 0.0052
- promoter activity interaction Z-score [2, 13]: -0.0732 ± 0.01
- promoter activity interaction Z-score [2, 14]: -0.388 ± 0.035
- promoter activity interaction Z-score [2, 15]: -0.305 ± 0.5
- promoter activity interaction Z-score [2, 16]: -0.0376 ± 0.047
- promoter activity interaction Z-score [2, 17]: -0.0224 ± 0.047
- promoter activity interaction Z-score [2, 18]: -0.251 ± 0.019
- promoter activity interaction Z-score [2, 19]: -0.38 ± 0.0041
- promoter activity interaction Z-score [2, 20]: 0.0683 ± 0.028
- promoter activity interaction Z-score [2, 21]: 0.105 ± 0.092
- promoter activity interaction Z-score [2, 22]: -0.294 ± 0.16
- promoter activity interaction Z-score [3, 7]: 0.314 ± 0.21
- promoter activity interaction Z-score [3, 8]: 0.134 ± 0.086
- promoter activity interaction Z-score [3, 9]: -0.394 ± 0.46
- promoter activity interaction Z-score [3, 10]: 0.0539 ± 0.036
- promoter activity interaction Z-score [3, 11]: -0.14 ± 0.24
- promoter activity interaction Z-score [3, 12]: 0.387 ± 0.13
- promoter activity interaction Z-score [3, 13]: -0.422 ± 0.075
- promoter activity interaction Z-score [3, 14]: -0.381 ± 0.19
- promoter activity interaction Z-score [3, 15]: -0.202 ± 0.043
- promoter activity interaction Z-score [3, 16]: 0.194 ± 0.031
- promoter activity interaction Z-score [3, 17]: 0.0558 ± 0.16
- promoter activity interaction Z-score [3, 18]: 0.0329 ± 0.09
- promoter activity interaction Z-score [3, 19]: -0.567 ± 0.3
- promoter activity interaction Z-score [3, 20]: 0.0892 ± 0.075
- promoter activity interaction Z-score [3, 21]: 0.153 ± 0.069
- promoter activity interaction Z-score [3, 22]: -0.485 ± 0.02
- promoter activity interaction Z-score [4, 7]: 0.73 ± 0.71
- promoter activity interaction Z-score [4, 8]: 0.0767 ± 0.37
- promoter activity interaction Z-score [4, 9]: 0.466 ± 0.27
- promoter activity interaction Z-score [4, 10]: 0.49 ± 0.31
- promoter activity interaction Z-score [4, 11]: -0.277 ± 0.26
- promoter activity interaction Z-score [4, 12]: 0.295 ± 0.52
- promoter activity interaction Z-score [4, 13]: 0.186 ± 0.67
- promoter activity interaction Z-score [4, 14]: 0.471 ± 0.99
- promoter activity interaction Z-score [4, 15]: -0.466 ± 0.068
- promoter activity interaction Z-score [4, 16]: 0.31 ± 0.081
- promoter activity interaction Z-score [4, 17]: 0.0139 ± 0.21
- promoter activity interaction Z-score [4, 18]: -0.224 ± 0.093
- promoter activity interaction Z-score [4, 19]: -1.02 ± 0.081
- promoter activity interaction Z-score [4, 20]: -0.102 ± 0.31
- promoter activity interaction Z-score [4, 21]: -0.282 ± 0.25
- promoter activity interaction Z-score [4, 22]: -0.361 ± 0.67
- promoter activity interaction Z-score [5, 7]: 0.217 ± 0.043
- promoter activity interaction Z-score [5, 8]: 0.0924 ± 0.0091
- promoter activity interaction Z-score [5, 9]: 0.0464 ± 0.16
- promoter activity interaction Z-score [5, 10]: 0.093 ± 0.016
- promoter activity interaction Z-score [5, 11]: -0.193 ± 0.011
- promoter activity interaction Z-score [5, 12]: 0.076 ± 0.02
- promoter activity interaction Z-score [5, 13]: -0.205 ± 0.024
- promoter activity interaction Z-score [5, 14]: 0.164 ± 0.2
- promoter activity interaction Z-score [5, 15]: -0.0918 ± 0.052
- promoter activity interaction Z-score [5, 16]: -0.113 ± 0.019
- promoter activity interaction Z-score [5, 17]: 0.0335 ± 0.083
- promoter activity interaction Z-score [5, 18]: -0.0149 ± 0.074
- promoter activity interaction Z-score [5, 19]: -0.198 ± 0.27
- promoter activity interaction Z-score [5, 20]: -0.171 ± 0.14
- promoter activity interaction Z-score [5, 21]: -0.117 ± 0.11
- promoter activity interaction Z-score [5, 22]: -0.174 ± 0.047
- promoter activity interaction Z-score [6, 7]: 0.33 ± 0.084
- promoter activity interaction Z-score [6, 8]: 1.18 ± 0.26
- promoter activity interaction Z-score [6, 9]: -0.401 ± 0.15
- promoter activity interaction Z-score [6, 10]: -0.259 ± 0.83
- promoter activity interaction Z-score [6, 11]: -0.543 ± 0.64
- promoter activity interaction Z-score [6, 12]: -0.33 ± 0.62
- promoter activity interaction Z-score [6, 13]: -0.224 ± 0.69
- promoter activity interaction Z-score [6, 14]: 0.645 ± 0.11
- promoter activity interaction Z-score [6, 15]: 0.289 ± 0.26
- promoter activity interaction Z-score [6, 16]: 0.197 ± 0.06
- promoter activity interaction Z-score [6, 17]: 0.242 ± 0.12
- promoter activity interaction Z-score [6, 18]: -0.045 ± 0.33
- promoter activity interaction Z-score [6, 19]: -1.06 ± 0.73
- promoter activity interaction Z-score [6, 20]: -0.822 ± 0.7
- promoter activity interaction Z-score [6, 21]: -0.397 ± 0.29
- promoter activity interaction Z-score [6, 22]: -0.568 ± 0.58
